Records with an inconclusive call do not appear. Activity calls are given as the source filed them. Calls follow the shape of the dose curve; as a rule, active = well fitted curve in the direction sought with a large enough effect; inconclusive = small, poorly fitted or top-dose-only effect, or another doubt; inactive = no such curve, though single readings can be large; an effect the other way counts as inactive or inconclusive.
Columns and labels:
[1] = biological target: Rap guanine nucleotide exchange factor 3 (Homo sapiens) (UniProt O95398); test: Confirmatory qHTS for agonist of cAMP-regulated guanine nucleotide exchange factor 3 (EPAC1) (AID 1645881);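 also: EPAC1 catalysed release of BODIPY-GDP from Rap1B seen as fluorescence loss; 100% = effect of cAMP agonist control; nearly all actives have a fitted effect of over 75% in size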
[2] = biological target: Rap guanine nucleotide exchange factor 4 (Homo sapiens) (UniProt Q8WZA2); test: Confirmatory qHTS for agonist of cAMP-regulated guanine nucleotide exchange factor 4 (EPAC2) (AID 1645884);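 also: nucleotide exchange releases bodipy-GDP from Rap1 and this lowers its fluorescence; % is scaled to controls: 0 for no effect and ±100 for the full control effect; nearly all actives have a fitted effect of over 65% in size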
[3] = biological target: Rap guanine nucleotide exchange factor 3 (Homo sapiens) (UniProt O95398); test: Counterscreen qHTS for antagonist of cAMP-regulated guanine nucleotide exchange factor 3 (EPAC1) (AID 1645888);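 also: fluorescence loss as bound BODIPY-GDP is released from Rap1B; % of control where 0% means no effect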
Summary of the method: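 Measured: fluorescence of BODIPY-GDP bound to Rap1B, which falls as exchange proceeds. Conditions include 50 uM competing GDP, 5 and 30 min reads, and a later cAMP challenge for antagonist detection.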

[4] = biological target: Cytochrome P450 3A4 (Homo sapiens) (UniProt P08684); test: qHTS Assay for Activators of Cytochrome P450 3A4 (AID 885); also: nearly all actives have a fitted effect of over 65% in size
Summary of the method: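 20nM CYP3A4 + 25uM Luciferin-PPXE (=KM), 200mM KPO4; cpd 10 min RT; NADPH regen, 60 min RT; stop w/ detection buffer, 20 min; luminescence. Normalized to 57 uM ketoconazole.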

[5] = Confirmation and Secondary Assay for Modulators of Hemoglobin Beta Chain Splicing at IVS2 654 locus (AID 910);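 also: per-well total GFP intensity by laser scanning cytometry after 2-day treatment; % of control where 0% means no effect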
Summary of the method: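 HeLa cells stably carrying EGFP interrupted by mutant beta-globin IVS2-654 intron (CMV-driven) were treated with compound for 2 days at 37C; corrected splicing was scored as total peak GFP intensity per well (488 nm excitation, 500-520 nm emission).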

[6] = Confirmation and Secondary Assay for Modulators of Hemoglobin Beta Chain Splicing at IVS2 705 locus (AID 930);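 also: HeLa cells stably expressing the EGFP-705 splicing reporter; GFP fluorescence per well restored by corrected splicing of the IVS2-705 intron in EGFP; series mostly up to about 46 µM; % of control where 0% means no effect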
Summary of the method: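 Secondary splice-site specificity test uses HeLa expressing CMV-driven EGFP interrupted by IVS2-705; cells were treated 2 days at 37C with 500 nM antisense PNA as positive control.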

[7] = biological target: Rap guanine nucleotide exchange factor 4 (Homo sapiens) (UniProt Q8WZA2); test: Confirmatory qHTS for antagonist of cAMP-regulated guanine nucleotide exchange factor 4 (EPAC2) (AID 1645885); also: % is scaled to controls: 0 for no effect and ±100 for the full control effect; nearly all actives have a fitted effect of over 25% in size

Chain of Rap guanine nucleotide exchange factor 4 (Homo sapiens) (Q8WZA2 whole entry, looked up): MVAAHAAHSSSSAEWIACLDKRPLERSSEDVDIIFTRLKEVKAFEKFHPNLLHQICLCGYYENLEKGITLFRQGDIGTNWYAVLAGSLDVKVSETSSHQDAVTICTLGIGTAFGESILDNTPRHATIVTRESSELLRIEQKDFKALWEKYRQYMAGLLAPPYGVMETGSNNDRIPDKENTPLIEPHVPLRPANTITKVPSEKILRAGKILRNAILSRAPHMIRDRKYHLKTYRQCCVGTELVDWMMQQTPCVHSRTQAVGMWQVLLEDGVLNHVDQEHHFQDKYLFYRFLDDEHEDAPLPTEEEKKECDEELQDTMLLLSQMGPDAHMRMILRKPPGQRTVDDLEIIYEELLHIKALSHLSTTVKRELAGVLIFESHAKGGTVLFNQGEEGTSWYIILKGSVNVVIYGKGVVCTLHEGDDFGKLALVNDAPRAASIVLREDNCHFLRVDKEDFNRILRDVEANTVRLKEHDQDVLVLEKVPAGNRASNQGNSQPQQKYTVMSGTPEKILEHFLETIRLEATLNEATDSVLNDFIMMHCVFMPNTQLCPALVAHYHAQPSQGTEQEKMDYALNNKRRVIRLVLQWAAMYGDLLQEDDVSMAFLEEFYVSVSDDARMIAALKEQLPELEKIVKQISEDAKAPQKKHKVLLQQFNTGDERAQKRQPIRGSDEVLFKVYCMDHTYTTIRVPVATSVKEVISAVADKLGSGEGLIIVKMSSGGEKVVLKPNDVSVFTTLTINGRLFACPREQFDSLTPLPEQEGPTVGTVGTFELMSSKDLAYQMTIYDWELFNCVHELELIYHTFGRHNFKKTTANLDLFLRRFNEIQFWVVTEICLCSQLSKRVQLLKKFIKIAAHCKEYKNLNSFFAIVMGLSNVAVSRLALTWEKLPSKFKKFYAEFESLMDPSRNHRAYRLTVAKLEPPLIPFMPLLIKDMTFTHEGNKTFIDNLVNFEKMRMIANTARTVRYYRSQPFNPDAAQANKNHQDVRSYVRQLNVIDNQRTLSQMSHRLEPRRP
Chain of Rap guanine nucleotide exchange factor 3 (Homo sapiens) (O95398 whole entry, looked up): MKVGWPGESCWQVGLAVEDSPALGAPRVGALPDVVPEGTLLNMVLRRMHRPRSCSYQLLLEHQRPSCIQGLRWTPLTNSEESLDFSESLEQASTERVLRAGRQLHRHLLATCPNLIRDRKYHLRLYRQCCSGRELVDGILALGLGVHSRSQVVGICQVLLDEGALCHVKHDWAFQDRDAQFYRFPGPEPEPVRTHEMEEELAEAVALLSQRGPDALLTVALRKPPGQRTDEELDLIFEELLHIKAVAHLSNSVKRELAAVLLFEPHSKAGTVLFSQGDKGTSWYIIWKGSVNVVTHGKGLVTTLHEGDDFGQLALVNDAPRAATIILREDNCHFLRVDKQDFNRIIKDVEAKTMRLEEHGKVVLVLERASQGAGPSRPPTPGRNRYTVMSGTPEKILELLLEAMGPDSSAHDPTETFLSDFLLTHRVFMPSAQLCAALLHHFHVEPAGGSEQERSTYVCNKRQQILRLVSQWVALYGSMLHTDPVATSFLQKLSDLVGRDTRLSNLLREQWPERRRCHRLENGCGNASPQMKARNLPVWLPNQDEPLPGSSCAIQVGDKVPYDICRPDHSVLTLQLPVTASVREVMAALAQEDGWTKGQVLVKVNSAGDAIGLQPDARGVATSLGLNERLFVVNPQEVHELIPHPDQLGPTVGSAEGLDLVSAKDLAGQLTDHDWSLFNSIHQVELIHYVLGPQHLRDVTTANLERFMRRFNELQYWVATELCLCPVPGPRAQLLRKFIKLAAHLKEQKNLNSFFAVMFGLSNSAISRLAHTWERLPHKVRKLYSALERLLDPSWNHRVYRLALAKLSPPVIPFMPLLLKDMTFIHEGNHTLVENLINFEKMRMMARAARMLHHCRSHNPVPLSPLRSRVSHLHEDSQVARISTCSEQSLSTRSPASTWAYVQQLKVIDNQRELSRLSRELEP
Chain of Cytochrome P450 3A4 (Homo sapiens) (P08684 whole entry, looked up): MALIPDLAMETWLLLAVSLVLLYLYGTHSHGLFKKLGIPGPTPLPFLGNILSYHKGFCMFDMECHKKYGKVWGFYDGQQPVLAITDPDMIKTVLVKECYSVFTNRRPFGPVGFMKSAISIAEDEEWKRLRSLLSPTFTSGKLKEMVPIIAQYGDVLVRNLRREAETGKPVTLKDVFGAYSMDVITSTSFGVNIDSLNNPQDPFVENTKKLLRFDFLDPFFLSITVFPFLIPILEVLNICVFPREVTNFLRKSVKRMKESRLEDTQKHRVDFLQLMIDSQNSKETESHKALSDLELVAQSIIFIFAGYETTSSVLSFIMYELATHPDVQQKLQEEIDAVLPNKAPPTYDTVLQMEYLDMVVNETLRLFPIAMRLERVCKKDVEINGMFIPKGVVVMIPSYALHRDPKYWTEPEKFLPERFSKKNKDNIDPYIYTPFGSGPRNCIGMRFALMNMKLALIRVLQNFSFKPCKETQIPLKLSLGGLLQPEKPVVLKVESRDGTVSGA

Cc1ccc(CN(Cc2ccco2)C(=O)c2ccccc2Br)o1
inactive: Potency [1] | Potency [2] | Potency [3]

Cc1oc2ccc(O)c(CN3CCCCC3)c2c1C(=O)Nc1cccc(C(F)(F)F)c1
inactive: Potency [1] | Potency [2] | Potency [3]

CN(CC(=O)Nc1ccc(F)cc1)C(=O)c1cc(-c2ccco2)nc2ccccc12
inactive: Potency [1] | Potency [2] | Potency [3]

C/C=C\C=C/C(=O)Nc1cccc(C2=NOC3(C2)C[C@H](C(N)=O)N(C(=O)c2ccc(OC)cc2)C3)c1 (stereo not given in full)
inactive: Potency [1] | Potency [2] | Potency [3]

CN(C)c1ccc(-c2[nH][nH]c(=O)c2NC(=O)c2ccc3ccccc3n2)cc1
inactive: Potency [1] | Potency [2] | Potency [3]

Cc1cc2c(C)nc(N/N=C/c3ccc(F)cc3)nc2o1
inactive: Potency [1] | Potency [2] | Potency [3]

Cc1cc(NC2=CC(=O)C(=O)c3ccccc32)no1
inactive: Potency [1] | Potency [2] | Potency [3]

N#C/C(=C(/O)c1ccccc1F)c1nc2cc(C(F)(F)F)ccc2s1
inactive: Potency [1] | activation [2] 1.01% [at 17.1 µM, percent relative to cAMP agonist control] | activity change, negative = inhibition [3] 14.7% [at 30.8 µM]

COc1cc(NC(=O)c2ccccc2NS(=O)(=O)c2ccc(Cl)s2)cc(OC)c1
inactive: Potency [1] | Potency [2] | Potency [3]

CCN1CCN(c2ccc(S(=O)(=O)N3CCCCC3)cc2NC(=O)c2ccc([N+](=O)[O-])s2)CC1
inactive: Potency [1] | Potency [2] | Potency [3]

CCOC(=O)C1=CCN(S(=O)(=O)c2ccccc2C)C1c1ccc(Cl)c(Cl)c1 (stereo not given)
inactive: Potency [1] | Potency [2] | Potency [3]

CCOC(=O)C1=C(C)N=c2s/c(=C/c3ccc(OCC(=O)O)cc3)c(=O)n2C1c1ccc(F)cc1 (stereo not given)
inactive: Potency [1] | Potency [2] | Potency [3]

Nc1ccc(S(=O)(=O)Nc2nccs2)cc1N=Nc1ccccc1[N+](=O)[O-]
inactive: Potency [1] | activation [2] 0% [at 17.1 µM, percent relative to cAMP agonist control] | activity change, negative = inhibition [3] -16% [at 30.8 µM]

CC(C)=CCc1c2c(c3occ(-c4ccc(O)cc4)c(=O)c3c1O)C=CC(C)(C)O2
inactive: outcome [4] | Potency [5] | Potency [6] | Potency [1] | Potency [2] | Potency [7]

Cc1ccc(/C=C2/SC(=S)N(c3ccc(S(=O)(=O)Nc4nccs4)cc3)C2=O)cc1
inactive: Potency [1] | Potency [2] | Potency [3]

Nc1ccc(C(=O)N2CCN(S(=O)(=O)c3ccc(Cl)s3)CC2)cc1[N+](=O)[O-]
inactive: Potency [1] | Potency [2] | Potency [3]

C[n+]1cccc2c(Br)ccc([O-])c21
inactive: Potency [1] | Potency [2] | Potency [3]

Cc1cccc(NC(=O)CNC(=O)CCc2nc3sc4c(c3c(=O)[nH]2)CCCC4)c1C
inactive: Potency [1] | Potency [2] | Potency [3]

CCc1noc(C)c1C(=O)Nc1nc2c(C)cc(C)cc2s1
inactive: Potency [1] | Potency [2] | Potency [3]

COCCCNC(=O)c1ccc2c3c(onc13)-c1ccccc1C2=O
inactive: Potency [1] | Potency [2] | Potency [3]

Cc1ccc(S(=O)(=O)N2CCN(c3ncnc4sccc34)CC2)cc1C
inactive: Potency [1] | Potency [2] | Potency [3]

COCCNc1nc(Oc2cccc(F)c2)c2sccc2n1
inactive: Potency [1] | Potency [2] | Potency [3]

C=Cc1ccc(CC2(C)C(=O)Nc3ccc(Cl)cc32)cc1 (stereo not given)
inactive: Potency [1] | activation [2] 9.02% [at 17.1 µM, percent relative to cAMP agonist control] | activity change, negative = inhibition [3] -14.8% [at 30.8 µM]

Cc1ccc(-c2ccc(CN3C(C(C)C)C(=O)N(Cc4cn(CCC5OCCO5)nn4)CCS3(=O)=O)cc2)c(C)c1 (stereo not given)
inactive: Potency [1] | Potency [2] | Potency [3]

CCOc1ccccc1NC(=O)C1COc2ccccc2O1 (stereo not given)
inactive: Potency [1] | Potency [2] | Potency [3]

CC(C)=CCc1c(O)cc(O)c2c1OC(c1ccc(O)cc1)CC2=O (stereo not given)
inactive: Potency [1] | Potency [2] | Potency [3]

CCCCC(=O)N(C)c1c(CC)nc2c(OCc3ccc(C(F)(F)F)cc3)cccn12
inactive: Potency [1] | activation [2] 3.08% [at 17.1 µM, percent relative to cAMP agonist control] | activity change, negative = inhibition [3] -15.6% [at 30.8 µM]

CCCCn1c(N)c(N(CCOC)C(=O)c2ccc(-c3ccc(C(C)=O)cc3)o2)c(=O)[nH]c1=O
inactive: Potency [1] | Potency [2] | Potency [3]

COc1ccc(-c2sc3ccc(OC)cc3c2C#CCCO)cc1
inactive: Potency [1] | Potency [2] | Potency [3]

— PubChem BioAssay (NCATS)
